Screens (PubChem BioAssay)
TRHR agonist: qHTS for Small Molecule Agonists and Allosteric Enhancers of Human TRH Receptor: Primary Screen for Agonists; activation, % at 2 µM; TRHR cells, calcium flux fluo-8, FDSS agonist mode; AID 493084, 2011; 360,000 tested, 0.18% active; Thyrotropin-releasing hormone receptor (Homo sapiens), P34981
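TRHR-expressing cells, plated overnight in medium with 10% serum, were loaded with fluo-8 calcium dye at room temperature. After a 10 s baseline, library compound was pin-added and calcium release was recorded kinetically (ex 480/em 530) as agonist response.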
TRHR PAM: qHTS for Small Molecule Agonists and Allosteric Enhancers of Human TRH Receptor: Primary Screen for Enhancers. Thyrotropin-releasing hormone receptor (Homo sapiens), P34981. TRHR cells, fluo-8 calcium fluorescence, EC20 TRH enhancement. 360,000 tested, 0.66% active. enhancement, % at 2 µM; in the data active means enhancement above about 30%
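TRHR-expressing cells loaded with fluo-8 calcium dye were read kinetically (ex 480/em 530) during compound addition, then stimulated with an EC20 of TRH (10 nM final). Enhancement of the Gq-mediated intracellular calcium response was scored.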
D1 ag: Allosteric Agonists of the Human D1 Dopamine Receptor: qHTS; activation, % at 2 µM; 360,000 tested, 1% active; HEK293 T-REx D1 cells, calcium flux, agonist mode; D(1A) dopamine receptor (Homo sapiens), P21728; AID 504660, 2011
Target sequence (P21728 whole entry, looked up): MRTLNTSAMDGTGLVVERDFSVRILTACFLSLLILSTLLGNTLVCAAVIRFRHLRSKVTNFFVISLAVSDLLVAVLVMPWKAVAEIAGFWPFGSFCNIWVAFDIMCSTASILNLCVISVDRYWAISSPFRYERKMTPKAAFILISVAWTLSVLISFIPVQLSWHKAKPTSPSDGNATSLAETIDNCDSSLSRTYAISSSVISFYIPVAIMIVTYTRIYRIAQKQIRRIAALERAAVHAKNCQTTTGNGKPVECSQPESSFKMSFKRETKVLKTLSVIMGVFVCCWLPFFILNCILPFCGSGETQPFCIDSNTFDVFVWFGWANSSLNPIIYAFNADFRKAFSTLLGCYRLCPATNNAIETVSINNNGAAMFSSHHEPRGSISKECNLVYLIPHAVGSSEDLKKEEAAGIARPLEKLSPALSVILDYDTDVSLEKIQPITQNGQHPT
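Agonism was scored from calcium flux recorded over 180 s (1 read/s) after pintool compound addition, following a 10-cycle baseline. Cells were inducible force-coupled HEK293 TREx D1, plated overnight at 30 C and loaded with no-wash calcium dye.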
D1 potentiator: Potentiators of Human D1 Dopamine Receptor: qHTS. HEK293 TREx D1 cells, calcium flux, dopamine EC20 potentiation. 360,000 tested, 0.036% active. potentiation, % at 10 µM; in the data active means potentiation above about 30%
D1 antag: Antagonist of Human D 1 Dopamine Receptor: qHTS; 360,000 tested, 3.2% active; HEK293 TREx D1 cells, calcium flux, dopamine EC80; stronger effect = lower value; activity change, negative = inhibition, % at 10 µM; AID 504652, 2011; in the data active means activity change below about -30%
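Compound effects on dopamine-evoked calcium signalling were measured in tetracycline-induced HEK293 Trex D1 cells. Dopamine at EC80 followed a 180 s compound pre-read, and fluorescence was tracked kinetically for 180 s more.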
Numbers stand for hits; – = inactive; · = no result given; ! = a repeat was not active. An excerpt weighted towards active compounds, which were near 4.7% of everything screened. Unless noted, no stated cut-off is given here; in the data, active means activation above about 30%; inactive means the rest.

SMILES	TRHR agonist	TRHR PAM	D1 ag	D1 potentiator	D1 antag
CC(=O)c1cn(Cc2ccccc2C#N)c2ccccc12	–	–	–	–	-34.1
Cc1[nH]c2ccc(OC(F)(F)F)cc2c1CCNCc1ccc(Cl)cc1	–	–	41.2	–	–
CC(=O)Nc1ccc(OC(=O)N(C)c2ccc(C)cc2)cc1	–	–	–	–	-38.0
CC(=O)c1cn(Cc2ccccc2F)c2ccccc12	–	–	–	–	-55.4
COc1ccc2[nH]cc(CCN=C(N)N)c2c1	–	35.8	–	–	–
CN1C(=O)NC(=O)C2(Cc3ccccc3N3CCOCC32)C1=O (stereo unspecified)	–	–	–	–	-32.1
N#CC1=C(N)Oc2c(c(=O)sc3ccccc23)C1c1cccnc1 (stereo unspecified)	–	35.0	–	–	–
Cc1ccc2[nH]c(C)c(CCNCc3ccco3)c2c1	–	–	–	–	–
COc1ccc(OCC(=O)N2CCN(Cc3cc(=O)n4nc(-c5ccccc5C)sc4n3)CC2)cc1	–	–	–	–	–
CCc1ccc(-n2nc(C)c3c2NC(=O)CSC3c2ccc(C(=O)OC)cc2)cc1 (stereo unspecified)	–	–	–	–	-42.8
COc1ccc(Br)cc1C1SCC(=O)Nc2c1c(C)nn2-c1ccccc1C (stereo unspecified)	–	–	–	–	–
Cc1ccc(Cn2cccc(C(=O)Nc3nnc(C)s3)c2=O)cc1	–	–	–	–	·
COC(=O)c1ccccc1NC(=O)c1cccn(Cc2cccc(Cl)c2)c1=O	–	–	–	–	–
COc1ccc(CNCCc2ccc3c(c2)OCO3)cc1Br	–	–	77.9	–	–
Cc1ccc(CN2C3CCCC2CC(NC(=O)Nc2cccc(F)c2)C3)cc1 (stereo unspecified)	–	–	30.2	–	-41.6
CCOP(=O)(OCC)C(NS(=O)(=O)c1ccccc1)C(Cl)(Cl)Cl (stereo unspecified)	–	–	–	–	-32.8
CCOc1cccc(CNC2CN3CCC2CC3)c1 (stereo unspecified)	–	–	–	–	-50.8
O=C(Nc1ccc(OC(F)(F)F)cc1)c1cccn(Cc2ccccc2Cl)c1=O	–	–	–	–	–
CSc1ncc(C(=O)Nc2ccc(Cl)cc2C(=O)c2ccccc2)c(C)n1	–	–	–	–	–
Clc1ccccc1CN1CCN(c2cccc3[nH]ccc23)CC1	–	–	–	–	-48.5
COc1ccc(-c2nn3c(=O)cc(CN4CCN(C(=O)COc5ccc(F)cc5)CC4)nc3s2)cc1	–	–	–	–	–
CC(=O)Nc1ccc(OC(=O)N(C)c2ccccc2)cc1	–	–	–	–	–
O=S1(=O)N(Cc2ccccc2Cl)CCCN1Cc1ccccc1Cl	–	–	–	–	–
CC(C)c1ccc(NC(=O)CN2C(=O)CN=C(c3ccccc3)c3ccccc32)cc1	–	–	–	–	–
CCOC(=O)c1[nH]ncc1CN1CCCC(C(=O)c2cccc(Cl)c2)C1 (stereo unspecified)	–	–	43.5	–	–
SMILES	TRHR agonist	TRHR PAM	D1 ag	D1 potentiator	D1 antag
O=c1[nH]c(O)c(C=Nc2ccccc2[N+](=O)[O-])c(=O)[nH]1	–	–	–	–	-47.0
CN1CCN(c2ccc([N+](=O)[O-])c(NCc3ccco3)c2)CC1	–	–	–	–	-31.2
Nc1cc(Cl)c2nonc2c1[N+](=O)[O-]	–	–	–	–	-31.5
CCN1/C(=C\C=C\C2=[N+](CC)c3ccccc3C2(C)C)C(C)(C)c2ccccc21	124.0	–	204.1	–	–
Cc1[nH]c2ccc(OC(F)(F)F)cc2c1CCNCc1cccc([N+](=O)[O-])c1	–	–	–	–	–
NCCc1ccc(S(N)(=O)=O)cc1	–	39.8	–	–	–
Cc1ccc(NC(=O)CN2C(=O)CN=C(c3ccccc3)c3ccccc32)c(C)c1	–	–	–	–	–
Oc1cc2c(cc1O)[C@H]1c3ccccc3CN[C@@H]1CC2	–	–	66.5	–	-87.0
CC(Cc1ccc(O)cc1)NCC(O)c1cc(O)cc(O)c1 (stereo unspecified)	–	–	·	·	-30.8
FC(F)(F)c1ccc(CNCCc2ccc3c(c2)OCO3)cc1	–	–	34.7	–	–
CCc1ccc(-n2nc(C)c3c2NC(=O)CSC3c2ccccc2C)cc1 (stereo unspecified)	–	–	–	–	–
O=C1CN=C(c2ccccc2Cl)c2cc(Cl)ccc2N1Cc1cccc(Cl)c1	–	–	–	–	–
CC1=C[C@@H]2c3cccc4[nH]cc(c34)C[C@H]2N(C)C1	–	–	30.6	–	-37.5
CC(C)Cc1nc2cccnc2n1C1CCNCC1	–	–	–	–	–
O=C(Nc1ccon1)c1cccn(Cc2cccc(Cl)c2)c1=O	–	–	–	–	–
CCC(C(=O)Nc1ccccc1F)N1C(=O)CN=C(c2ccccc2)c2ccccc21 (stereo unspecified)	–	–	–	–	–
Cc1ccc(Cn2cccc(C(=O)Nc3ccc(C)c(Cl)c3)c2=O)cc1	–	–	–	–	·
O=[N+]([O-])c1ccc(NC2CCCC2)c2ccncc12	–	35.1	–	–	–
O=Cc1cn(Cc2ccccc2F)c2ccccc12	–	–	–	–	–
Nc1ccc2cc(Br)ccc2c1	–	–	–	–	-31.1
Cc1ccc(Cn2cccc(C(=O)Nc3nc4ccc(C)cc4s3)c2=O)cc1	–	–	–	–	·
O=[N+]([O-])c1ccc(NC2CCN(Cc3ccccc3)CC2)c2ccncc12	–	–	–	–	–
CCOc1cccc(CNCCc2c(C)[nH]c3ccc(OC(F)(F)F)cc23)c1O	–	–	116.8	–	–
CCCN(CCC)C1CCc2ccc(O)cc2C1 (stereo unspecified)	–	–	–	–	-61.2
O=c1c2ccccc2nc(/C=C/c2ccccc2O)n1-c1ccc(Br)cc1	–	–	–	–	–
SMILES	TRHR agonist	TRHR PAM	D1 ag	D1 potentiator	D1 antag
Cc1ccc(NC(=O)CN2C(=O)CN=C(c3ccccc3)c3ccccc32)cc1	–	–	–	–	–
COc1ccccc1N1CCN(Cc2ccccc2Cl)CC1	–	–	–	–	–
CCOc1ccc2nc(NC(=O)c3cccn(Cc4ccccc4Cl)c3=O)sc2c1	–	–	–	–	–
COc1ccc2[nH]c(C)c(CCNCc3cccnc3)c2c1	–	–	34.0	–	–
COc1ccc(OCC(=O)N2CCN(Cc3ccc(SC)cc3)CC2)cc1	–	–	–	–	-38.2!
Cc1ncc(CN2CCCC(C(=O)c3cccc(Cl)c3)C2)s1 (stereo unspecified)	–	–	–	–	–
Brc1ccc(Oc2ccc(Br)cc2Br)c(Br)c1	–	–	–	–	·
CSc1ccc(/C=C/c2nc3ccccc3c(=O)n2-c2cccc(Cl)c2C)cc1	–	–	–	–	–
